Most compounds without a hit are left out; they make up all but 21% or so of the library.
CHX counter = counter-screen hit for Shiga toxin inhibitors, cycloheximide; cell reporter, cycloheximide protein synthesis inhibition counterscreen; max response, %; hit rate 12% among 300,000; in the data active = max response mostly above about 13%, no sharp cut-off; inactive = mostly below about 14%; also: read at 38.3 µM for the half of the compounds with a filed dose; 0% is about no effect
Pf growth 96h = P. falciparum growth inhibition at 96 hours. P. falciparum luciferase reporter growth, 96 h. Potency, µM (titrated, usually from 28.7 µM), for the others: at the highest dose activity change, negative = inhibition, hits mostly inhibitors. hit rate 6.9% among 320,000. AID 504834; also: potency is read from the fitted curve at half-maximal effect; % is scaled to controls: 0 for no effect and ±100 for the full control effect
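Readout is luminescence from an integrated firefly luciferase in P. falciparum. Red cells, 2% hematocrit and 0.05% parasitemia final, were cultured with compound through two parasite generations (96 hours) at 37 C, 5% CO2.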
FBPA Giardia inh = blocks Giardia fructose-bisphosphate aldolase activity | A8B2U2 | purified Giardia FBPA | Potency, µM (series often up to 59.6 µM), for inactives: top-dose activity, negative = inhibition, hits mostly inhibitors | hit rate 0.71% among 290,000 | AID 2451; also: potency is read from the fitted curve at half-maximal effect; % is scaled to controls: 0 for no effect and ±100 for the full control effect; nearly all actives have a fitted effect of over 55% in size
Target sequence (A8B2U2 whole entry, looked up): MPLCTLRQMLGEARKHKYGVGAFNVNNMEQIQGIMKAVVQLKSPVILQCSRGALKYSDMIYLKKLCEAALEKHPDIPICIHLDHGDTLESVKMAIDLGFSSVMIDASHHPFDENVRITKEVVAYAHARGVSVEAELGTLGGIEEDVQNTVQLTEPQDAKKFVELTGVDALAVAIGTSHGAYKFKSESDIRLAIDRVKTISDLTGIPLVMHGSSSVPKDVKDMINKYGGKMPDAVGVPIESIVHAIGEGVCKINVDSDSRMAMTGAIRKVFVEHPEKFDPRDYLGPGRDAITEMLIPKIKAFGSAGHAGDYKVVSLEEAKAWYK
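40 nM FBPA preincubated 10 min at RT with compound (up to 57.5 uM final), then substrate plus GAPDH/TPI/NAD/arsenate coupling and diaphorase/resazurin added. Fluorescence read after 20 min at RT, 525/598 nm.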
NS1 function inh = blocks influenza NS1 protein function; Potency, µM (doses to about 46.1 µM), inactives show top-dose activity, positive = more growth; hit rate 0.4% among 270,000; calls by dose curve; also: potency is read from the fitted curve at half-maximal effect; actives are rising curves; nearly all actives have a fitted effect of over 50% in size
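A cell-based growth assay was used: compounds that relieve NS1-induced slow growth of budding yeast raise OD600. Assay medium was yeast nitrogen base with ammonium sulphate and -URA supplement, pH 6.0, with 2% galactose.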
Shiga inhibitor = inhibitors of Shiga toxin in Vero cells; Vero cells, Shiga toxin protein synthesis inhibition reporter; inhibition, % at 38.7 µM; hit rate 9.2% among 290,000; in the data active = inhibition mostly above about 28%, no sharp cut-off; inactive = mostly below about 43%; also: 0% is about no effect
Pf growth 48h = inhibits P. falciparum growth in the first generation, 48 h; P. falciparum luciferase growth in erythrocytes, 48 h; Potency, µM (doses to about 28.7 µM), for the others: at the highest dose activity change, negative = inhibition, actives largely listed as inhibitors; hit rate 5.9% among 310,000; AID 504832; also: potency is read from the fitted curve at half-maximal effect; % is scaled to controls: 0 for no effect and ±100 for the full control effect
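Luciferase-expressing P. falciparum in infected erythrocytes (2% hematocrit, 0.1% parasitemia final) in RPMI 1640/0.5% Albumax were exposed to compound for 48 hours at 37 C, 5% CO2; growth read as luminescence.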
* marks the source's active call; other numbers are inactive results; ? = inconclusive; . = not tested or not shown; [ ] = dose if it differs, or a comment. Unless noted, calls follow the shape of the dose curve; as a rule, active = well fitted curve in the direction sought with a large enough effect; inconclusive = small, poorly fitted or top-dose-only effect, or another doubt; inactive = no such curve, though single readings can be large; an effect the other way counts as inactive or inconclusive.

SMILES	CHX counter	Pf growth 96h	FBPA Giardia inh	NS1 function inh	Shiga inhibitor	Pf growth 48h
CCCCn1c(N)c(N(CCC(C)C)C(=O)C2CCCC2)c(=O)[nH]c1=O	.	?	.	.	.	4%
CC(C)c1ccc2c(c1)C(c1cccs1)=NNC(c1ccncc1)=N2	22*	18%	0%	2%	76*	?
CCOC(=O)C1CCN(C(=O)COc2ccc(S(=O)(=O)N3CCOCC3)cc2C)CC1	-2	?	-3%	5%	-9	-12%
COC(=O)C1=C(c2ccccc2OCc2ccccc2)C[C@@H]2CC[C@H]1N2C(=O)NCc1ccc(OC)c(OC)c1	.	?	.	.	.	13µM*
CCCC(=O)Nc1nc(CC(=O)OCC)cs1	21	26%	2%	.	-1	40%
O=C(O)c1cccc(NC(=S)NC(=O)c2ccc3ccccc3c2)c1	42*	?	-20%	-6%	71*	190%
COc1cc(Br)cc(C2C3=C(CCCC3=O)N(c3ccc(F)cc3)C3=C2C(=O)CCC3)c1O	1	?	-13%	4%	-13	5.2µM*
O=C(/C=C/c1ccc(F)cc1)Nc1ccc2[nH]c(=O)[nH]c2c1	1	83%	0%	1%	9	30%
COc1ccc(Cc2nnc(NC(=O)C3CC(=O)N(c4ccccc4)C3)s2)cc1OC (centres undefined)	-4	2.9µM*	0%	-8%	2	0%
O=C(COc1ccc(F)cc1Br)NCc1ccccn1	48*	89%	12%	-20%	61*	103%
CC(CN1CCN(C)CC1)OC(=O)c1cccc(Cl)c1 (centres undefined)	17*	47%	-12%	?	52*	6%
COc1ccc2c3c([nH]c2c1)C1CC2C(CC(O)C(OC)C2C(=O)O)CN1CC3 (centres undefined)	5	3.7µM*	-23%	-2%	14	9.3µM*
Cc1ccc(Nc2nc(CSc3nnc(-c4ccncc4)n3C)cs2)cc1	25*	-14%	-4%	-8%	54*	50%
COc1ccc(-n2c(Cc3cccn3C)nnc2SCC(=O)NCc2ccccc2Cl)cc1	1	12µM*	3%	-8%	-9	9.3µM*
CC(C)OCCCn1c(NN)nc2ccccc2c1=O	1	?	-28%	-5%	-2	?
OC(COCC1COc2ccccc2O1)CN1CCN(c2ccccc2F)CC1 (centres undefined)	15	7.4µM*	.	-16%	-12	31%
CC(=O)NCCCOc1ccc([N+](=O)[O-])cc1Cl	16*	98%	4%	4%	48	94%
CC(CC(=O)Nc1ccc(S(=O)(=O)Nc2ncccn2)cc1)c1ccccc1 (centres undefined)	-5	39%	-4%	4%	-9	19%
CC1CCc2nc(NC(=O)CN3CCN(Cc4ccc5c(c4)OCO5)CC3)sc2C1 (centres undefined)	5	?	11%	2%	14	?
C/C=C/C1Oc2ccc(OC)cc2N2C(=O)C(C)C(OCOC)C12 (centres undefined)	.	.	-5%[12.9 µM]	.	.	.
NCCOc1ccccn1	.	.	.	13%	.	.
C/C(N)=C(/C#N)C(=O)CSc1nnc(-c2ccccc2Br)o1	54*	.	-4%	4%	126*	227%
CCCCc1cc(=O)oc2cc(OCC(=O)NC3CCN(Cc4ccccc4)CC3)ccc12	-2	?	0%	10%	-2	?
Cc1ccc2c(CC(=O)N3CCc4ccccc43)coc2c1	23*	-11%	-5%	-2%	100*	81%
CC#CCCC(=O)N1C=Cc2ccccc2C1C#N (centres undefined)	-2	0%	-13%	-3%	-5	2.3µM*
SMILES	CHX counter	Pf growth 96h	FBPA Giardia inh	NS1 function inh	Shiga inhibitor	Pf growth 48h
COc1cccc(C(=O)Nc2ccc3nc(N4CCOCC4)cc(C)c3c2)c1	-2	0.47µM*	-2%	-91%	9	15µM*
COc1cc(C=O)ccc1OCC(=O)Nc1ccc2c(c1)OCO2	20*	?	.	-3%	44*	9%
O=C(Nc1ccccc1)Nc1nc(-c2ccc(F)c(F)c2)cs1	6	13µM*	0%	0%	6	12µM*
CN(C)CCCc1cc(C(=O)Nc2ccc(-c3ccncc3)cc2)ccc1O	.	.	6%	.	.	.
COC(=O)C1=C(c2ccc(F)cc2OCc2ccccc2)C[C@@H]2CC[C@H]1N2C(=O)NCc1ccc(Br)cc1	.	?	.	.	.	2.1µM*
O=S(=O)(NCCNS(=O)(=O)c1cccs1)c1cccs1	-3	?	-3%	-1%	-4	-4%
COc1ccc2oc(=O)c(C(=O)NCc3ccc4c(c3)OCO4)cc2c1	-4	-41%	-12%	-4%	18	27%
O=C(NC1CCCN(Cc2ccc(Cl)cc2)C1)c1ccccc1C(F)(F)F (centres undefined)	-2	4.7µM*	5%	10%	-4	?
Cc1sc2ncnc(NCCCO)c2c1C	-1	?	-3%	-6%	-11	.
CCCCNC(=O)c1cc2c(=O)n3cccc(C)c3nc2n(Cc2ccncc2)c1=N	-2	-25%	-12%	-1%	11	5.2µM*
COc1ccc(CN(C(=O)c2snc(C(N)=O)c2N)C(C(=O)NC2CCCC2)c2cc(OC)ccc2OC)cc1 (centres undefined)	7	2.1µM*	-2%	16%	-4	10µM*
O=C(CNC(c1ccccc1)c1ccccc1)Nc1ccccc1F	0	?	.	-12%	26	?
COc1ccc(N2CCN(C(=O)C(=O)c3c[nH]c4ccccc34)CC2)cc1	0	?	.	-2%	-5	7%
Cc1c(O)ccc2c(CN3CCN(C/C=C/c4ccccc4)CC3)cc(=O)oc12	-3	?	-7%	0%	19	2.6µM*
CN(Cc1cnn(C)c1)C(=O)C1CCC(=O)N(Cc2ccc(Cl)cc2)C1 (centres undefined)	-6	-18%	.	5%	12	5%
COC(=O)C1(C(=O)OC)CC2=C[C@H](CC2=O)Cc2ccccc2[C@@H]1C[N+](=O)[O-]	.	.	-2%	.	.	.
O=S(=O)(c1ccccc1)N1CCC[C@@]2(CCN(c3cccc(-c4ccccc4)c3)C2)C1	.	.	-6%	.	.	.
COc1ccc(Cc2nnc(NC(C)=O)s2)cc1	11	?	4%	2%	29	25%
COc1ccc(NC(=O)CSc2nnnn2C2CCCC2)cc1	19	209%	-8%	2%	13	19%
O=C(NNC(=O)C1CC1c1ccccc1)c1ccccc1[N+](=O)[O-] (centres undefined)	1	12µM*	0%	11%	-8	47%
CC(Oc1ccc2c(c1)c1ccnc3c4ccccc4c(=O)n2c13)C(=O)NCCN1CCOCC1 (centres undefined)	-4	4.1µM*	1%	12%	-11	4.7µM*
CC1=C(C)CC(C(=O)Nc2nccs2)C(C(=O)O)C1 (centres undefined)	1	-15%	14%	16%	8	11%
